Where “and” joins values, the source holds several entries; their conditions need not be identical. Equal values may be shown once. This is part of a sample that, as a whole, favours compounds with a hit. Of some 79,000 tested, about 15% had one in any assay. Values without a mark were called inactive. Calls of active or inactive are those of the source. Rule as the data show it: active = growth inhibition above about 70%; inactive = the rest.
Experiments:
[1] = NCI Yeast Anticancer Drug Screen. Data for the rad50EPP+ strain (AID 151);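 also: 0% = growth of vehicle-treated control cultures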; conditions: S. cerevisiae rad50 mutant strain, hits give high values
How it was run: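 In this screen, rad50EPP+ yeast were exposed to compounds. Growth inhibition was scored against vehicle-treated controls.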

[2] = NCI Yeast Anticancer Drug Screen. Data for the mgt1 strain (AID 153); conditions: S. cerevisiae mgt1 mutant growth inhibition, hits give high values
How it was run: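 mgt1 strain exposed; growth vs vehicle control recorded as inhibition.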

[3] = NCI Yeast Anticancer Drug Screen. Data for the mec2-1 strain (AID 157); conditions: S. cerevisiae mec2-1 strain, hits give high values
How it was run: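 Vehicle-treated cultures served as reference for growth inhibition of compound-exposed mec2-1 yeast.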

[4] = NCI Yeast Anticancer Drug Screen. Data for the rad14 strain (AID 159);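 also: 0% = growth of vehicle-treated control cultures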; conditions: S. cerevisiae rad14 strain growth inhibition, hits give high values
How it was run: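 Compound-treated yeast with a defined DNA-repair lesion; growth inhibition normalised to vehicle-treated cultures.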

[5] = NCI Yeast Anticancer Drug Screen. Data for the CLN2oe strain (AID 163);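 also: 0% = growth of vehicle-only control cultures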; conditions: S. cerevisiae CLN2oe strain, hits give high values
How it was run: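 Inhibition relative to vehicle-treated yeast is reported. Cells: strain with genetic alteration in cell-cycle control, grown with compound.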

[6] = NCI Yeast Anticancer Drug Screen. Data for the cln2 rad14 strain (AID 165);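 also: 0% = growth equal to vehicle treated cultures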; conditions: S. cerevisiae cln2 rad14 strain, hits give high values
How it was run: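 Each compound was tested on cln2 rad14 yeast. Inhibition of growth was calculated against vehicle-exposed controls.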

[7] = NCI Yeast Anticancer Drug Screen. Data for the bub3 strain (AID 167); conditions: S. cerevisiae bub3 mutant strain, hits give high values
How it was run: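 Growth of a checkpoint-deficient yeast mutant is measured after compound exposure. Values represent inhibition relative to vehicle.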

[8] = NCI Yeast Anticancer Drug Screen. Data for the mlh1 strain (AID 171);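 also: 0% = growth of vehicle-treated control cultures of the same strain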; conditions: S. cerevisiae mlh1 strain growth inhibition, hits give high values
How it was run: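 Vehicle-normalised growth inhibition of a repair- or checkpoint-altered yeast strain following compound treatment.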

[9] = NCI Yeast Anticancer Drug Screen. Data for the sgs1 strain (AID 173);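 also: 0% = growth of vehicle-only control cultures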; conditions: S. cerevisiae sgs1 mutant, hits give high values
How it was run: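 Screen format: yeast with repair or checkpoint alterations, compound exposure, growth read relative to vehicle.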

[10] = NCI Yeast Anticancer Drug Screen. Data for the mlh1 rad18 strain (AID 175); conditions: S. cerevisiae mlh1 rad18 strain growth inhibition, hits give high values
How it was run: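 Vehicle-treated cultures served as the reference for growth inhibition in a yeast strain carrying DNA damage repair alterations exposed to each compound.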

[11] = NCI Yeast Anticancer Drug Screen. Data for the rad18 strain (AID 177); conditions: S. cerevisiae rad18 mutant growth inhibition, hits give high values
How it was run: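 Test articles were incubated with altered yeast defective in DNA damage repair. Results are given as inhibition of growth versus vehicle.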

[12] = NCI Yeast Anticancer Drug Screen. Data for the rad50 strain (AID 155);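 also: 0% = growth of vehicle-only cultures of the same strain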; conditions: S. cerevisiae rad50 strain growth inhibition, hits give high values
How it was run: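 Compounds were tested on a yeast strain with an engineered DNA damage repair alteration; the reported value is growth inhibition normalised to vehicle treatment.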

[13] = NCI Yeast Anticancer Drug Screen. Data for the sgs1 mgt1 strain (AID 161);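 also: 0% = growth of cultures given vehicle only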; conditions: S. cerevisiae sgs1 mgt1 strain, hits give high values
How it was run: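 Test agents were incubated with a DNA-repair-mutant yeast strain. Growth was then read and compared against vehicle-treated controls.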

[14] = at 5.0 µM (retest, dose inferred, filed as 0.5)
[15] = at 50.0 µM (retest, dose inferred, filed as 5.0)

In the case of CC1C=CN(N(C)C)C2=C1C(=O)c1cnccc1C2=O (stereo not given), the growth inhibition ([1]; at 1.2 µM) is reported as -4%, the growth inhibition ([1]; at 3.7 µM) is reported as 53% and the growth inhibition ([1]; at 11.0 µM) is reported as 82% (active). The growth inhibition ([1]; at 33.0 µM) was 91% (active), the growth inhibition ([1]; at 100.0 µM) was 93% (active) and the growth inhibition ([2]; at 1.2 µM) was -31%. For the same compound, the growth inhibition ([2]; at 3.7 µM) was 9%, the growth inhibition ([2]; at 11.0 µM) was 51% and the growth inhibition ([2]; at 33.0 µM) was 87% (active). The growth inhibition ([2]; at 100.0 µM) was 96% (active), the growth inhibition ([3]; at 1.2 µM) was -36% and the growth inhibition ([3]; at 3.7 µM) was -23%. For the same compound, the growth inhibition [3, 14] was 30%, the growth inhibition ([3]; at 11.0 µM) was 49% and the growth inhibition ([3]; at 33.0 µM) was 86% (active). For the same compound, the growth inhibition [3, 15] was 95% (active), the growth inhibition ([3]; at 50.0 µM) was 92.2% (active) and the growth inhibition ([3]; at 100.0 µM) was 96% (active). It also gave a growth inhibition ([4]; at 1.2 µM) of -70%, a growth inhibition ([4]; at 3.7 µM) of -31% and a growth inhibition ([4]; at 11.0 µM) of 46%. The growth inhibition ([4]; at 33.0 µM) was 89% (active), the growth inhibition ([4]; at 100.0 µM) was 95% (active) and the growth inhibition ([5]; at 1.2 µM) was -11%. For the same compound, the growth inhibition ([5]; at 3.7 µM) was 10%, the growth inhibition ([5]; at 11.0 µM) was 49% and the growth inhibition ([5]; at 33.0 µM) was 90% (active). The growth inhibition ([5]; at 100.0 µM) was 93% (active), the growth inhibition [6, 14] was 25% and the growth inhibition [6, 15] was -18%. For the same compound, the growth inhibition ([6]; at 50.0 µM) was 87.8% (active), the growth inhibition ([7]; at 1.2 µM) was -38% and the growth inhibition ([7]; at 3.7 µM) was -8%. For the same compound, the growth inhibition [7, 14] was 12%, the growth inhibition ([7]; at 11.0 µM) was 46% and the growth inhibition ([7]; at 33.0 µM) was 89% (active). For the same compound, the growth inhibition [7, 15] was 6%, the growth inhibition ([7]; at 50.0 µM) was 85.2% (active) and the growth inhibition ([7]; at 100.0 µM) was 97% (active). For the same compound, the growth inhibition ([8]; at 1.2 µM) was -48%, the growth inhibition ([8]; at 3.7 µM) was -23% and the growth inhibition ([8]; at 11.0 µM) was 40%. For the same compound, the growth inhibition ([8]; at 33.0 µM) was 89% (active), the growth inhibition ([8]; at 100.0 µM) was 97% (active) and the growth inhibition ([9]; at 1.2 µM) was 41%. The growth inhibition ([9]; at 3.7 µM) was 46%, the growth inhibition ([9]; at 11.0 µM) was 65% and the growth inhibition ([9]; at 33.0 µM) was 93% (active). For the same compound, the growth inhibition ([9]; at 100.0 µM) was 96% (active), the growth inhibition [10, 14] was 83% (active) and the growth inhibition [10, 15] was 95% (active). The growth inhibition ([10]; at 50.0 µM) was 89.8% (active), the growth inhibition ([11]; at 1.2 µM) was 66% and the growth inhibition ([11]; at 3.7 µM) was 87% (active). The growth inhibition ([11]; at 11.0 µM) was 90% (active), the growth inhibition ([11]; at 33.0 µM) was 96% (active) and the growth inhibition ([11]; at 100.0 µM) was 96% (active).

In the case of CC(C)c1ccc(O)c(=O)cc1, the growth inhibition [12, 14] is reported as 6% and 0%, the growth inhibition [12, 15] is reported as 42% and 28% and -1% and the growth inhibition ([12]; at 50.0 µM) is reported as 91.8% (active) and 92.7% (active) and 92.8% (active). For the same compound, the growth inhibition [3, 14] was 2% and -1%, the growth inhibition [3, 15] was 50% and 57% and 7% and the growth inhibition ([3]; at 50.0 µM) was 93.8% (active) and 94.7% (active) and 94.6% (active). The growth inhibition [13, 14] was 4% and 6%, the growth inhibition [13, 15] was 42% and 31% and 1% and the growth inhibition ([13]; at 50.0 µM) was 93.5% (active) and 94% (active) and 93% (active). For the same compound, the growth inhibition [6, 14] was 6% and 5% and -1%, the growth inhibition [6, 15] was 21% and 15% and 2% and the growth inhibition ([6]; at 50.0 µM) was 91.3% (active) and 90.5% (active) and 91.5% (active). For the same compound, the growth inhibition [7, 14] was 0% and -1% and -5%, the growth inhibition [7, 15] was 48% and 56% and -2% and the growth inhibition ([7]; at 50.0 µM) was 92.7% (active) and 93.3% (active) and 92.8% (active). The growth inhibition [10, 14] was 5% and 6% and 2%, the growth inhibition [10, 15] was 45% and 43% and -2% and the growth inhibition ([10]; at 50.0 µM) was 91.2% (active) and 92.4% (active) and 92.1% (active).

Reference: PubChem BioAssay (NCI)
